Bioassay records: PubChem BioAssay, National Center for Advancing Translational Sciences (NCATS)
This is a sample that favours compounds with a hit; in the whole collection about 10% have one here.
GLS inh – glutaminase GLS (human) inhibition | Potency, µM (highest dose often 45.5 µM), inactives show at the top dose activity change, negative = inhibition, hits mostly inhibitors | actives 0.21% (n = 410,000) | GLS enzymatic activity, qHTS titration | O94925; further: on the % scale 0 is the no-effect control and ±100 the full control effect
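hKGA; 45 mM KH2PO4 pH 8.2 + 0.02% Tween-20; cpd via pin tool; 1 mM Gln soln; GluOx/HRP/Amplex Red; RT 30 min; fluor. t0 & final.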
G9a inh – inhibitors of human histone lysine methyltransferase G9a | Q96KQ7 | G9a H3K9 monomethylation, AlphaScreen, 2 h | Potency, µM (doses to about 102 µM), for the others: top-dose activity, negative = inhibition, actives largely listed as inhibitors | actives 8.8% (n = 350,000); further: on the % scale 0 is the no-effect control and ±100 the full control effect; nearly all actives have a fitted effect of over 75% in size
Target sequence (Q96KQ7 913-1193 limits assumed): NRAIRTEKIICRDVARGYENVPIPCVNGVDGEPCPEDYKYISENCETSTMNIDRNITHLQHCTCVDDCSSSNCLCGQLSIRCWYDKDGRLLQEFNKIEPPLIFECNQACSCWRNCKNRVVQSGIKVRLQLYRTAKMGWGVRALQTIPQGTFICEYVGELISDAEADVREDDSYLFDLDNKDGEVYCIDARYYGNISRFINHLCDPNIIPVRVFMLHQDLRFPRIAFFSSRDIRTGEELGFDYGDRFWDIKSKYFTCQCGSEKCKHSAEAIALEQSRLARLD
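Enzyme 20 nM + cpd, 15 min RT; add b-H3K9 pep 500 nM / SAM 20 uM; 2 h RT; anti-H3K9me1 Ab 0.5 ug/mL + SA donor / anti-rabbit acceptor beads 20 ug/mL each, 10 min; AlphaScreen read.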
JMJD2A Tudor inh – inhibitors of human JMJD2A Tudor domain; O75164; AlphaScreen JMJD2A-Tudor / H3K4me3 peptide binding; Potency, µM (doses to about 114 µM), for the others: at the top dose activity change, negative = inhibition, hits mostly inhibitors; actives 4.4% (n = 390,000); further: on the % scale 0 is the no-effect control and ±100 the full control effect; nearly all actives have a fitted effect of over 50% in size
HP1b binding inh – blocks HP1-beta chromodomain binding to methylated histone tails | AlphaScreen HP1-beta / biotin-H3K9me3 peptide binding | Potency, µM (highest dose often 114 µM), for the others: top-dose activity change, negative = inhibition, most hits filed as inhibitors | actives 0.56% (n = 390,000); further: nearly all actives have a fitted effect of over 70% in size
Target sequence (P83916 whole entry, looked up): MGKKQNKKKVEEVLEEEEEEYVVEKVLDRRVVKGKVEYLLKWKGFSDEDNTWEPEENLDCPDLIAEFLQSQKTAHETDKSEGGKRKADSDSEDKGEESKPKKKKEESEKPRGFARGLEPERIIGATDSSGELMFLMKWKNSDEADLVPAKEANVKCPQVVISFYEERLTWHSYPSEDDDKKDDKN
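Compound inhibition of the preformed complex between 50 nM HP1-beta and 50 nM biotinylated H3K9me3 peptide was read by AlphaScreen. Buffer was PBS pH 7.4 with 0.01% Tween-20. Incubations ran 30 min at room temperature, with 10 ug/mL donor/acceptor beads.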
BAZ2B inh – inhibitors of human BAZ2B bromodomain | actives 4.4% (n = 360,000) | AID 504333 | AlphaScreen BAZ2B-H3K14Ac peptide displacement | Potency, µM (highest dose often 114 µM), for the others: at the top dose activity change, negative = inhibition, most hits filed as inhibitors | Q9UIF8; further: on the % scale 0 is the no-effect control and ±100 the full control effect; nearly all actives have a fitted effect of over 60% in size
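In this displacement format the biotinylated H3(5-23) peptide acetylated at Lys14 serves as ligand at 50 nM, with BAZ2B at 50 nM in PBS pH 7.4 containing 0.01% Tween-20. Donor and acceptor beads are 10 ug/mL final.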
Active calls of the source: *; ? = inconclusive; . = no result shown; [ ] = remark or other dose. The call rests on the fitted dose curve; in most records, active means well fitted curve in the direction sought with a large enough effect; inconclusive means small, poorly fitted or top-dose-only effect, or another doubt; inactive means no such curve, though single readings can be large; an effect the other way counts as inactive or inconclusive. Potency means the concentration at half of the fitted maximal effect.

SMILES	GLS inh	G9a inh	JMJD2A Tudor inh	HP1b binding inh	BAZ2B inh
CCCOc1ccc(CNC(=O)c2oc3ccc4c(c3c2C)C(=O)CC(C)(CC)O4)cc1 (configuration not stated)	12%	-26%[59 µM]	-12%	18%	-7%
Cc1c(-c2ccc(Br)cc2)nc2ccccn12	13%	45µM*	-19%	-8%	-5%
Cc1ccc(C(=O)O)cc1NC(=S)NC(=O)c1ccc(-c2ccc(Cl)cc2)o1	23%	35µM*	0%[11.4 µM]	2%	?
O=C(NC1CCCCC1)c1cc2c(cc1Cl)N1CCCCCC1=NS2(=O)=O	4%	50µM*	-2%	19%	10%
CN(C)c1ccc(NC(=O)c2ccc(COc3cccc(Cl)c3)o2)cc1	36%	?	13µM*	?	10µM*
Oc1ccc(/C=N/Nc2cccc3cccnc23)c(O)c1	26%	5.6µM*	?	-11%	-10%
COc1ccccc1N1CCN(S(=O)(=O)c2cccc3nsnc23)CC1	2%	?	?	-22%	?
CN(CCCOc1ccccc1Br)Cc1ccccc1	-12%	23%	-13%	-11%	0%
CC(C)(C)C1CCc2c(sc(NC(=O)c3cccc(Cl)c3)c2C(=O)NCc2ccco2)C1 (configuration not stated)	-19%	-4%[59 µM]	7%	30%	2%
CC(C)CN(C(=O)CN(C)C(=O)c1ccco1)c1c(N)n(CC(C)C)c(=O)[nH]c1=O	17%	50µM*	-1%	19%	15%
OC(CC#CCN1CCCC1)(c1ccccc1)c1ccccc1	-2%	28µM*	-30%	26%	-24%
CC(=O)NC(c1ccccc1)c1nc(-c2ccc(Cl)cc2)cs1 (configuration not stated)	-3%	.	.	.	.
CC(C(=O)Nc1ncn[nH]1)N1C(=O)c2ccccc2C1=O (configuration not stated)	3%	?	-5%	44%	5%
O=S(=O)(CCc1ccncc1)C1Cc2cccc3cccc1c23 (configuration not stated)	4%	?	-2%	17%	-9%
O=C(Nc1cccc(OC(F)(F)F)c1)c1ccc(-c2cccnc2)c2ccoc12	3%	.	.	.	.
Cc1cc(Cl)c(OCCCCN2CCOCC2)c(Br)c1	5%	?	3.5µM*	?	50µM*
COC(=O)C1C(C(=O)OC)C1(c1ccccc1)c1ccccc1 (configuration not stated)	5%	10%	-3%	20%	-13%
O=C(CSc1nc2c([nH]c3ccccc32)c(=O)n1-c1ccccc1)Nc1cccc(C(F)(F)F)c1	-12%	10%[59 µM]	-22%	17%[57 µM]	-2%
Cc1ccc(-c2c[n+](CC(=O)Nc3nc(-c4ccc(F)cc4)cs3)c3n2CCC3)cc1	8%	45µM*	-31%	-18%	-37%
CC(=O)c1cccc(NS(=O)(=O)c2cc(-c3onc(C)c3C)ccc2C)c1	0%	5%[59 µM]	0%	34%	2%
O=C(NCc1ccco1)Nc1nnc([C@H]2C[C@H](O)[C@@H](CO)O2)s1	1%	.	.	.	.
N#Cc1c(/N=C/c2ccco2)sc2c1CCC2	14%	?	-29%	-3%	-28%
Nc1ccc2nc(-c3cccc(-c4nc5ccc(N)cc5[nH]4)c3)[nH]c2c1	-14%	22µM*	-34%	-17%[57 µM]	?
CC(C)Cn1c(=O)c2ccccc2n2c(CCC(=O)NC(C)c3ccccc3)nnc12 (configuration not stated)	5%	-4%[59 µM]	-15%	5%	2%
COCCCN1C(=O)C(=O)/C(=C(/O)c2ccc3c(c2)OCCO3)C1c1ccc(C(=O)OC)cc1 (configuration not stated)	5%	-12%[59 µM]	?	-1%	-32%
SMILES	GLS inh	G9a inh	JMJD2A Tudor inh	HP1b binding inh	BAZ2B inh
COc1cnc(-c2ccccn2)nc1Oc1cccc(Cl)c1	-4%	-3%[12.7 µM]	-24%	32%	45µM*
Cc1ccc(CNc2cc(C)nc3nc(-c4cccc(C)c4)nn23)cc1	-7%	-26%[59 µM]	-33%	22%[57 µM]	2%
COc1ccc(NC(=O)c2c[nH]n3c(=O)cc(C4CCN(C(=O)OC(C)(C)C)CC4)nc23)cc1Cl	-10%	45µM*	-27%	17%	?
Cn1cccc1C(=O)N1CCC2(CC1)CN(C(c1ccccc1)c1ccccc1)C2	.	-4%[12.7 µM]	.	.	.
COc1ccc(N=C(c2ccccc2)c2c(C)[nH]n(-c3ccccc3)c2=O)c(OC)c1	-1%	?	?	-8%	?
CN1CCN(C(c2ccc(Br)cc2)c2cc(Cl)c3cccnc3c2O)CC1 (configuration not stated)	?	7.9µM*	50µM*	?	45µM*
CCN(CC)C(=O)c1sc(N)c(C(=O)OC(C)C)c1C	7%	11µM*	-23%	-12%	6%
O=C(Cc1ccccc1)NC1CCN(Cc2ccccc2)CC1	4%	?	-9%	46%	-15%
Cc1ccc(C)c(C(=O)CCC(=O)OCn2nnc3ccccc3c2=O)c1	-4%	-4%[12.7 µM]	-6%	27%	-4%
O=C(O)c1ccc(N=N/C(=N\Nc2ccc(C(=O)O)cc2)c2ccccc2)cc1	26%	?	50µM*	?	28µM*
Cc1cccc(C(=O)NNC(=O)/C=C/C(=O)O)c1	13%	35µM*	-19%	47%	-1%
COc1cccc(NC(=O)CSc2nc(=O)n(Cc3ccncc3)c3c2CCC3)c1	0%	-1%[59 µM]	-7%	7%	-2%
CC(=O)Nc1ccc(S(=O)(=O)NC2=NCN(C(C)C)CN2)cc1	10%	-11%[59 µM]	6%	11%	-14%
CCc1cccc(CC)c1NC(=O)CNCc1cccs1	-12%	35µM*	25µM*	71µM*	56µM*
COc1ccc(N2CCN(C(=O)Oc3ccc([N+](=O)[O-])cc3)CC2)cc1	35%	.	.	.	.
Cc1ccc(N/N=C2\CS(=O)(=O)N(C)c3ccsc32)cc1	10%	45µM*	-27%	-5%	?
CCN1CCN(Cc2c(O)ccc3c2O/C(=C\c2ccccc2)C3=O)CC1	0%	79µM*	-11%	42%	?
COCCCNCC(O)COc1ccccc1F (configuration not stated)	2%	60%	1.3µM*	?	11%
O=C(CSc1nccn1-c1ccc(Cl)cc1)N1CCCc2ccccc21	-6%	50µM*	?	?	35µM*
COc1ccc(OC2(C)CCN(Cc3ccc(-c4ccccc4)o3)C2)cc1 (configuration not stated)	-1%	.	.	.	.
Nc1c(C(=O)N2CCOCC2)sc(=S)n1-c1ccccc1	-3%	2.2µM*	?	-43%	-9%
O=C(c1ccc(Cl)c(S(=O)(=O)N2CCOCC2)c1)N(Cc1nnc(-c2ccccc2Cl)o1)C1CC1	0%	-11%	-19%	20%	-5%
